A number with no mark means an inactive call. Inconclusive results are not listed. Entries that show only a call come without a potency. Active and inactive are the calls of the source. Unless noted, the call rests on the fitted dose curve; in most records, active means well fitted curve in the direction sought with a large enough effect in the repeat runs; inconclusive means weak or mixed curves; inactive means no such curve, though single readings can be large; an effect the other way counts as inactive or inconclusive.
Legend:
[1] = qHTS assay to identify small molecule agonists of the estrogen related receptor (ERR) signaling pathway from Tox21 library (AID 1224849; calls by dose curve; further: nearly all actives have a fitted effect of over 15% in size)
In short: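 Six hours post-seeding at 37 C/5% CO2, ERR cells receive DMSO-solubilised compounds; after 18 h at 37 C, ONE-Glo reagent is applied and luminescence recorded.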

[2] = qHTS RealTime-Glo MT Cell Viability Assay in HEK293 cells - 32 hour (AID 1224868); further: nearly all actives have a fitted effect of over 50% in size; further: potency means the concentration at half of the fitted maximal effect
In short: (§1)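 Nonlytic real-time viability readout: viable cells convert prosubstrate to NanoLuc substrate, giving luminescence proportional to live cell number. HEK293, 600 cells/well, compound added after 5 h, continuous culture at 37 C.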

[3] = A CellTox Green Cytotoxicity Assay to monitor cytotoxicity in HEK293 cells - 0 hour (AID 1224869); further: nearly all actives have a fitted effect of over 50% in size
In short: (§2)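 Seeding of HEK293 cells together with cytotoxicity dye preceded a 5 h incubation at 37 C/5% CO2. Test compounds in DMSO were then added and fluorescence monitored across 40 h.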

[4] = qHTS RealTime-Glo MT Cell Viability Assay in HepG2 cells - 40 hour (AID 1224870); further: nearly all actives have a fitted effect of over 50% in size
In short: (§3)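 HepG2 cells mixed with RealTime-Glo MT reagents (NanoLuc plus cell-permeant prosubstrate) were seeded at 600 cells/well, incubated 5 h at 37 C/5% CO2, then pinned with compounds in DMSO; nonlytic luminescence tracked viability during 40 h treatment.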

[5] = A CellTox Green Cytotoxicity Assay to monitor cytotoxicity in HEK293 cells - 40 hour (AID 1224871); further: nearly all actives have a fitted effect of over 45% in size
In short: as §2

[6] = qHTS RealTime-Glo MT Cell Viability Assay in HEK293 cells - 16 hour (AID 1224872); further: nearly all actives have a fitted effect of over 50% in size; further: potency means the concentration at half of the fitted maximal effect
In short: as §1

[7] = qHTS RealTime-Glo MT Cell Viability Assay in HepG2 cells - 8 hour (AID 1224873); further: nearly all actives have a fitted effect of over 55% in size
In short: as §3

[8] = qHTS RealTime-Glo MT Cell Viability Assay in HEK293 cells - 40 hour (AID 1224874); conditions: RealTime-Glo luminescence; max response: active compounds read low; further: nearly all actives have a fitted effect of over 50% in size; further: potency means the concentration at half of the fitted maximal effect
In short: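 Tox21 screen in HEK293 using RealTime-Glo MT chemistry, with cells and reagent co-dispensed. Luminescence proportional to viable cell number was captured at intervals during 40 h compound exposure at 37 C.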

[9] = A CellTox Green Cytotoxicity Assay to monitor cytotoxicity in HEK293 cells - 24 hour (AID 1224875); further: series mostly up to about 77 µM; nearly all actives have a fitted effect of over 45% in size
In short: as §2

[10] = qHTS RealTime-Glo MT Cell Viability Assay in HepG2 cells - 24 hour (AID 1224867); further: nearly all actives have a fitted effect of over 50% in size
In short: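 Luminescence read-out: viable HepG2 cells reduce a prosubstrate to a NanoLuc substrate, giving a signal proportional to live cell number. Reads taken at 0, 8, 16, 24, 32 and 40 h of compound exposure at 37 C.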

Row | SMILES | outcome [1] | Potency [2] | Potency [3] | outcome [4] | Potency [5] | Potency [6] | outcome [7] | max response [8] [%] | Potency [9] | outcome [10] | Potency [8]
1 | CCC(C)(C)C1CCC(=O)CC1 | inactive | inactive | inactive | inactive | inactive | inactive | inactive | 7.65 | inactive |  | 
2 | CC(C)C(=O)Nc1cccc(C(F)(F)F)c1 | inactive | inactive |  | inactive | inactive | inactive | inactive | -2.33 | inactive | inactive | 
3 | C[C@@H]1C[C@H]2[C@@H]3C[C@H](F)C4=CC(=O)C=C[C@]4(C)[C@@]3(F)[C@@H](O)C[C@]2(C)[C@@]1(O)C(=O)CO | inactive | inactive | inactive | inactive | inactive | inactive | inactive | -1.4 | inactive | inactive | 
4 | COc1cccc2sc(N)nc12 | inactive | inactive | inactive | inactive |  | inactive | inactive | -6.71 | inactive | inactive | 
5 | CCCCCCCCCCCCCCCC(=O)NCCO | inactive | inactive | inactive | inactive | inactive |  | inactive | -2.85 | inactive | inactive | 
6 | O=P(O)(O)OCC(O)CO (centres undefined) | inactive | inactive | inactive | inactive |  | inactive | inactive | -2.63 |  | inactive | 
7 | CC(C)COC(=O)COc1ccc(Cl)cc1Cl | inactive | inactive | inactive | inactive | inactive | inactive | inactive | 6.46 | inactive | inactive | 
8 | NC(=O)NC(=O)Cc1ccccc1 | inactive | inactive | inactive | inactive |  | inactive | inactive |  | inactive | inactive | 
9 | CCCCCCCCOC(C)=O | inactive | inactive |  | inactive | inactive | inactive | inactive |  | inactive | inactive | 
10 | CN=C(NC#N)NCCSCc1csc(N=C(N)N)n1 | inactive | inactive | inactive | inactive | inactive | inactive | inactive | 1.73 | inactive | inactive | 
11 | CCCCCCCCCOCC1CO1 (centres undefined) | inactive | inactive | inactive | inactive | inactive | inactive | inactive |  | inactive | inactive | 
12 | O=c1[nH]c(=O)c2ccccc2o1 | inactive | inactive | inactive | inactive | inactive | inactive | inactive | 1.98 |  |  | 
13 | C=CCOC(=O)c1ccc(C(=O)OCC=C)c(C(=O)OCC=C)c1 | inactive | inactive |  | inactive | inactive | inactive | inactive | 4.3 |  | inactive | 
14 | Cc1nc2n(c(=O)c1CCN1CCC(C(=O)c3ccc(F)cc3)CC1)CCS2 | inactive | 5.35 µM (active) | inactive | inactive | inactive | 9.52 µM (active) | inactive |  | inactive |  | 6.01 µM (active)
15 | FC(F)(F)c1ccc(Cl)cc1Cl | inactive | inactive | inactive | inactive |  | inactive | inactive | 6.78 | inactive | inactive | 
16 | CC(=O)Nc1ccc(C)cc1 | inactive | inactive | inactive | inactive | inactive | inactive | inactive |  |  | inactive | 
17 | C1CCN2C[C@@H]3C[C@@H](CN4CCCC[C@@H]34)[C@H]2C1 | inactive | inactive | inactive | inactive | inactive |  | inactive | 1.31 |  | inactive | 
18 | O=CN1CCOCC1 | inactive | inactive |  | inactive | inactive | inactive | inactive | 10.7 |  | inactive | 
19 | CCC1COC(=O)O1 (centres undefined) | inactive | inactive | inactive | inactive |  | inactive | inactive | -0.285 | inactive | inactive | 
20 | O=S(=O)(O)c1cc(O)ccc1O | inactive | inactive | inactive | inactive | inactive | inactive | inactive | 9.53 |  | inactive | 
21 | C=C(C)C(=O)OC | inactive | inactive |  | inactive | inactive | inactive | inactive | -13.6 | inactive | inactive | 
22 | NC(=O)NNC(N)=O | inactive | inactive | inactive | inactive | inactive | inactive | inactive | 19.6 | inactive |  | 
23 | O=C(COCCOCCOCC(=O)Nc1c(I)cc(I)c(C(=O)O)c1I)Nc1c(I)cc(I)c(C(=O)O)c1I | inactive | inactive | inactive | inactive |  |  | inactive | 3.14 |  | inactive | 
24 | O=[Si]=O | inactive | inactive |  | inactive | inactive | inactive | inactive | 0.247 | inactive | inactive | 
25 | CC(C)C(=O)c1ccccc1 | inactive | inactive | inactive | inactive | inactive | inactive | inactive | -17.8 | inactive | inactive | 

— PubChem BioAssay (Tox21)
